Source: PubChem
Rows were chosen to be rich in hits. Some 6.3% of all compounds tested hit in one or more screens of this group.
MK inhibit – inhibitors of Streptococcus pneumoniae mevalonate kinase. purified MK, PK/LDH-coupled NADH absorbance 340 nm. inhibition, % at 10 µM. hit rate 0.48% among 65,000;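 active = ranked among the strongest by inhibition in the single 10 µM screen, a fixed top-ranked set picked for dose follow-up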
Spn PMK inh – inhibitors of Streptococcus pneumoniae phosphomevalonate kinase | purified PMK, PK/LDH-coupled NADH absorbance 340 nm | inhibition, % at 10 µM | hit rate 0.49% among 65,000 | AID 539;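 active = top-ranked compounds by inhibition in the single 10 µM screen, taking a fixed number of the strongest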
DPM-DC inhibit – blocks S. pneumoniae diphosphomevalonate decarboxylase. purified DPM-DC, PK/LDH coupled NADH fluorescence. calls only at 10 µM. hit rate 0.49% among 65,000;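 active = the 320 compounds with the highest percent inhibition in the single-dose primary screen, excluding strongly autofluorescent ones, cut at about 32% in these data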;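 also: kinetic rate of NADH fluorescence loss reporting ADP formed by the decarboxylase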
A340 absorber – compounds absorbing at 340 nm; fold change at 10 µM; 65,000 tested, under 10 active; compound absorbance at 340 nm, fold over control; AID 708;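 active = at 10 µM dose, initial 340 nm absorbance at least 2 fold that of control wells; inactive = change under 2 fold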;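 also: initial absorbance extrapolated from kinetic A340 decline of NADH oxidation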
NADH enzymes – blocks coupling enzymes of NAD/NADH assays. coupled PK/LDH NADH assays, four targets. IC50, µM (doses to about 10 µM). hit rate 0.02% among 65,000;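 active = single-dose screening hits from any of four coupled enzyme assays that gave an IC50 when retested across doses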;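 also: the DPM-DC format reads NADH fluorescence rather than 340 nm absorbance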
Autofluor 339 – intrinsic fluorescence of library compounds, ex339/em460 – biochemical, MLSMR library, data from DPM-DC assay, artefact control, profiling panel; hit rate 5.5% among 65,000; fluorescence fold increase at 10 µM; compound autofluorescence, ex339/em460 nm, NADH buffer; stronger effect = higher value; 1 = no-compound wells, NADH background; AID 709;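 active = at 10 µM, mean starting fluorescence two-fold or more over control wells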;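 also: signal is the first read of a kinetic run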
Each line names hits and unclear results; the compound was inactive in the other large screens.

c1ccc2[nH]c(SN3CCOCC3)nc2c1	MK inhibit 54
Cc1occc1-c1nnc(SCC(=O)NCC2CCCO2)n1C (stereo not given)	none
O=C1N=C(c2ccccc2)C(c2ccccc2)N1 (stereo not given)	Autofluor 339 2.2 (not shown: DPM-DC inhibit)
CC1=CC(c2ccccc2)n2nc(N3C(=O)C4CC=CCC4C3=O)nc2N1 (stereo not given)	Autofluor 339 2.3 (not shown: DPM-DC inhibit)
CCN(CC)c1ncnc2c1cnn2C	none
CC1CN(C(=O)c2cc3ccccc3oc2=O)CC(C)O1 (stereo not given)	none
Brc1ccccc1-c1nnc(COc2ncnc3c2cnn3-c2ccccc2)o1	none
COc1ccc(S(=O)(=O)Cc2ccc(C(=O)N3CCN(c4ccccn4)CC3)o2)cc1	none
CCOC(=O)CC1C(=O)NCCN1C(=O)c1cc2c(=O)n3ccccc3nc2s1 (stereo not given)	Autofluor 339 2.1 (not shown: DPM-DC inhibit)
CC(=O)Nc1ccc2oc(-c3ccccc3Br)nc2c1	Autofluor 339 2.2
COCC(=O)NCCNc1nc2ccc(C)cc2cc1C	Autofluor 339 3.52 (not shown: DPM-DC inhibit)
Cn1c(CSCc2ccc(Cl)c(Cl)c2)nnc1SCC(=O)Nc1nccs1	none
CCCC(=O)N1CCN(S(=O)(=O)c2cc(Cl)ccc2OC)CC1	Autofluor 339 5.1 (not shown: DPM-DC inhibit)
Cc1cc(Oc2ccccc2)nc(-c2ccccc2)n1	none
CCCN1C(=O)c2cc(C(=O)O)ccc2C1O (stereo not given)	none
CCCc1cc(=O)oc2cc(OCC(=O)N(C)C)c(Cl)cc12	none
O=C(Oc1ccc2c3c(c(=O)oc2c1)CCCC3)c1ccco1	Autofluor 339 2.2 (not shown: DPM-DC inhibit)
O=C(Nc1ccc(-c2nc3ncccc3o2)cc1)c1ccco1	DPM-DC inhibit active, Autofluor 339 2.6
CCc1cc2c3c(c(=O)oc2cc1OC)CCCC3	Autofluor 339 3.8 (not shown: DPM-DC inhibit)
Cn1nc(-c2ccc(Cl)cc2)c2cc(C(=O)N3CCOCC3)sc21	none
C=CCn1c(=O)n(CCOC)c(=O)c2sc3ccccc3c21	Autofluor 339 2.4 (not shown: DPM-DC inhibit)
CC(C)Cn1cc(C(=O)N2CCN(c3ccccn3)CC2)c2c3ccccc3n(C)c2c1=O	Autofluor 339 2.1
Oc1ccc(C(=S)N2CCCCC2)cc1Cl	none
CCOC(=O)CCC(NC(=O)c1cncc(O)c1)C(=O)OCC (stereo not given)	Autofluor 339 2.9
O=C(CCS(=O)(=O)c1ccccc1)Nc1nccs1	none
Cn1c(SC/C=C/c2ccccc2)nnc1-c1ccco1	none
CCOC(=O)C1CCN(C(=O)CN(c2ccc(OC)c(OC)c2)S(=O)(=O)c2ccccc2)CC1	MK inhibit 71
O=C(NCc1cn2ccccc2n1)c1ccccc1	MK inhibit 52
COc1ccc(NC(=O)c2cc(C3CC3)on2)c(OC)c1	none
O=C(NCc1ccco1)c1ccc(COCC(F)(F)C(F)F)cc1	none
COc1ccc(CN2CCN(c3ccccn3)CC2)c(OC)c1	none
CCCC(=O)Nc1ccc(-c2nc3cc(C)c(C)cc3o2)c(O)c1	Autofluor 339 2.18 (not shown: DPM-DC inhibit)
Cc1ccc(-c2oc3ncnc(N)c3c2-c2ccc(C)cc2)cc1	Autofluor 339 3.5 (not shown: DPM-DC inhibit)
Cn1c(=O)c2c(nc(SCCN3CCCCC3)n2Cc2ccccc2)n(C)c1=O	none
Fc1ccccc1C(c1nnnn1Cc1ccc2c(c1)OCO2)N1CCN(Cc2ccco2)CC1 (stereo not given)	none
O=C(c1cc2nc(-c3ccccc3)cc(C(F)(F)F)n2n1)N1CCCC1	none
Nc1ccc2[nH]ncc2c1	Autofluor 339 2.3 (not shown: DPM-DC inhibit)
CCOC(=O)c1cnn2c1[nH]c(=O)c1ccccc12	Autofluor 339 2.3 (not shown: DPM-DC inhibit)
COc1ccc(CCNC(=O)CSc2nncn2N)cc1OC	none
N#Cc1nc(-c2cccs2)oc1NCCCN1CCOCC1	Autofluor 339 2.3 (not shown: DPM-DC inhibit)
CCCCN(C)C(=O)c1c[nH]c2ccc(S(=O)(=O)N3CCOCC3)cc2c1=O	Autofluor 339 2.2 (not shown: DPM-DC inhibit)
c1ccc2nc(-c3nc4ccccc4[nH]3)ccc2c1	Autofluor 339 2.26 (not shown: DPM-DC inhibit)
CCC(C)(C)NC(=O)C(c1ccco1)N(C(=O)Cn1nnc2ccccc21)c1ccc2c(c1)OCO2 (stereo not given)	none
O=C(N=c1nc2ccccn2s1)c1ccccc1	none (no result: DPM-DC inhibit)
CC(C)C(NS(=O)(=O)c1ccc2c3c(cccc13)C(=O)N2)C(=O)O (stereo not given)	Autofluor 339 2.19 (not shown: DPM-DC inhibit)
O=S(=O)(c1ccc(S(=O)(=O)N(Cc2ccc(F)cc2)C2CCCC2)cc1)N1CCCC1	none
CCOC(=O)CNc1c(-c2ccc(F)cc2)nc2cnccn12	Autofluor 339 2.3 (not shown: DPM-DC inhibit)
CCOc1ccc2[nH]c(=O)c(CN(CCO)C(=O)c3ccc(F)cc3)cc2c1	Autofluor 339 3.35
CC(C)=CCC/C(C)=C/CN(CC(C)O)CC(C)O (stereo not given)	MK inhibit 40
